Experimental data: PubChem BioAssay AID1362 (SRMLSC, 2008)
Hit rate of the full screen: of about 190,000 compounds, about 4,000 (2.1%) were called active. Rule as the data show it: active = inhibition above about 58%; inactive = the rest, inconclusive results apart; tested in S. cerevisiae. Only a selection was taken, and actives are over-represented in it overall.

Assay: growth inhibition of WT strain, primary screen, mitochondrial fusion inhibitor project, WT and mutant strains, chemical genetic (AID 1362)
Conditions: mitochondrial fusion phenotypic screen, at 10 µM
[1] = WT strain, growth inhibition, stronger effect = higher value

Row | Structure (SMILES) | inhibition [1] | inhibition (mutant strain inhibition) [%]
1 | CC(C)(C)NC(=O)c1ccc(Cn2cc(C(F)(F)F)ccc2=O)cc1 | 3.12% (inactive) | 11.4
2 | O=C(/C=C/c1ccccc1)c1ccccc1O | 12.3% (inactive) | 8.14
3 | Cc1nn(-c2ccccc2)c(Cl)c1/C=C/C(=O)c1ccc(O)cc1 | -8.06% (inactive) | 3.09
4 | CC(C)(C)Cc1nnc(NC(=O)c2cc(-c3ccccc3)nc3ccccc23)s1 | 34.7% (inactive) | 9.7
5 | O=C(CCn1ccc([N+](=O)[O-])n1)Nc1nccs1 | -14.4% (inactive) | 2.54
6 | OC(c1nnc(-c2ccccc2)o1)c1cccs1 (stereo unspecified) | -15.8% (inactive) | 5.68
7 | COc1ccc(CNC(=O)CN2CCC(n3nnc4cc(F)ccc43)CC2)cc1 | 3.98% (inactive) | -18.3
8 | C=CCn1c(=NC(=O)c2cccs2)sc2cc(NC(C)=O)ccc21 | -0.58% (inactive) | 5.07
9 | CC(C(=O)NC1CCCC1)N(c1ccc(Oc2ccccc2)cc1)S(C)(=O)=O (stereo unspecified) | 20.8% (inactive) | 6.65
10 | CCOC(=O)c1cccc(NC(=O)CCOc2ccccc2)c1 | 3.69% (inactive) | 2.18
11 | CN(C)C=NC(=O)c1cccn1-c1ncc(C(F)(F)F)cc1Cl | 17.4% (inactive) | -2.64
12 | O=C(Nc1ccnc(-c2ccncc2)n1)c1cccs1 | -10.3% (inactive) | 11
13 | COC(=O)C1=C(Nc2ccc(C)cc2)C=C(C)C(C(=O)OC)C1c1ccc(F)cc1 (stereo unspecified) | 72.8% (active) | -7.13
14 | COc1cc(S(=O)(=O)N2CCOCC2)ccc1NC(=O)COc1ccc(N(C)S(=O)(=O)c2ccc(C)cc2)cc1 | 3.51% (inactive) | -4.35
15 | Cc1ccccc1NC(=S)N(CCCN1CCOCC1)Cc1cccs1 | 20.9% (inactive) | -3.99
16 | C=CCN(CC=C)C(=O)COC(=O)c1n[nH]c2ccccc12 | 3.05% (inactive) | 3.34
17 | Cc1ccc(NC(=O)C(=O)NCC2CCN(C(=O)c3cccc([N+](=O)[O-])c3)CC2)cc1 | 2.01% (inactive) | -12.9
18 | Cn1nnnc1SCC(=O)NNC(=O)c1ccc(Br)cc1 | -19.9% (inactive) | 0.05
19 | COC(=O)CCNC(=O)c1ccc2[nH]c(C)c(C)c2c1 | 3.23% (inactive) | -1.22
20 | O=C(NCCCNc1ccc([N+](=O)[O-])cc1Cl)c1ccccc1F | -8.75% (inactive) | -6.43
21 | CCN(CC)CCN(C(=O)c1ccc(N2C(=O)CCC2=O)cc1)c1nc2cc3c(cc2s1)OCO3 | 2.8% (inactive) | -0.18
22 | COc1ccc(-c2csc(NC(=O)c3ccc(N4C(=O)CCC4=O)cc3)n2)cc1OC | 7.99% (inactive) | 3.27
23 | CCCCCCCC1(C)NC(=O)N(CC(=O)Nc2cc(C)on2)C1=O (stereo unspecified) | 3.19% (inactive) | -21
24 | COc1ccc(Br)cc1/C=N/NC(=O)c1cccc(S(=O)(=O)N2CCOCC2)c1 | 1.71% (inactive) | -16.2
25 | Cc1ccc(C)c(Cn2cnc3c(oc4ccccc43)c2=O)c1 | -1.67% (inactive) | -14.3
26 | Cc1cc(C)cc(NC(=S)NCCc2c[nH]c3ccccc23)c1 | 70.2% (active) | 27.3
27 | O=C(O)CSc1nccc2ccccc12 | -2.02% (inactive) | -7.45

Row | Structure (SMILES) | inhibition [1] | inhibition (mutant strain inhibition) [%]
28 | S=C(NCc1ccco1)Nc1ccc2c(c1)OCCO2 | -2.47% (inactive) | 9.66
29 | C=CCn1c(CCc2ccc(OC(C)C)cc2)n[nH]c1=S | -7.58% (inactive) | -5.68
30 | C=CCn1c(-c2ccc3[nH]c(C)c(C)c3c2)n[nH]c1=S | 9.01% (inactive) | 0.81
31 | CN(C)c1ccc(/C=N/Nc2cc(N3CCOCC3)nc(N3CCOCC3)n2)cc1 | 2.15% (inactive) | -1.62
32 | CCOc1ccc(C2c3[nH]c4ccccc4c3CCN2Cc2cn(CC)nc2C)cc1 (stereo unspecified) | 36% (inactive) | 39.9
33 | COc1ccc(C2CC(c3cccs3)=NN2C(=O)CSc2nnc(N)s2)cc1OC (stereo unspecified) | -8.12% (inactive) | -5.34
34 | Fc1ccc(N2N=C(c3cccs3)CC2c2ccco2)c(F)c1 (stereo unspecified) | 70.8% (active) | 10.1
35 | COCCN(CCOC)S(=O)(=O)c1ccc(/C(O)=C(\C#N)c2nc3ccccc3[nH]2)cc1 | -0.78% (inactive) | -1.8
36 | CC(O)CNCCOc1cccc(Oc2ccccc2)c1 (stereo unspecified) | -0.49% (inactive) | 17.6
37 | O=C(Nc1ccccc1Cl)/C(Cl)=C(\Cl)S(=O)c1ccccc1 (stereo unspecified) | 95.8% (active) | 92.8
38 | O=C(Nc1ccc(Cl)cn1)Nc1cccs1 | 8.8% (inactive) | 18.2
39 | Cc1nnnn1/C(=C\c1ccccc1)C(=O)OCC(=O)N1CC2(C)CC1CC(C)(C)C2 (stereo unspecified) | 60.3% (active) | 11.4
40 | COC(=O)Cc1ccc(NC(=S)NCc2ccco2)cc1 | 6.76% (inactive) | 3.2
41 | CCCN(CCC)c1ccc(C(O)c2nnc(-c3ccccc3)o2)cc1 (stereo unspecified) | 76.5% (active) | 31.6
42 | CCc1cc(-c2n[nH]c(=S)n2CC(C)C)cs1 | 66.2% (active) | -0.18
43 | C/C(=N\NC(=S)NCc1ccccc1)c1ccc(Cl)cc1 | 31.1% (inactive) | 21.1
44 | O=C(CSc1nnc(-c2cccs2)n1Cc1ccccc1)N1CCc2ccccc2C1 | 70.4% (active) | 40.2
45 | O=c1c(-c2ccc3c(c2)OCCO3)c(C(F)(F)F)oc2cc(O)cc(O)c12 | 70.7% (active) | 42.8
46 | O=C(CSc1ccc(-c2ccccc2)nn1)NCC1CCCO1 (stereo unspecified) | -2.54% (inactive) | 0.5
47 | NS(=O)(=O)c1ccc(CCNC(=S)Nc2ccc(S(N)(=O)=O)cc2)cc1 | -5.98% (inactive) | -14.5
48 | Cc1cccc(C)c1NC(=S)N(Cc1cccnc1)Cc1ccccc1Cl | -4.3% (inactive) | -19.8
49 | COc1ccccc1CCNC(=O)CSc1nnc2ccc(-c3cccnc3)nn12 | -7.72% (inactive) | 2.87
50 | O=C(NC1(C(F)(F)F)NC(=O)N(C2CCCCC2)C1=O)c1ccco1 (stereo unspecified) | -16.6% (inactive) | -15.1
51 | COc1ccc(CCc2nnc(CCC(=O)NCc3cnn(-c4ccccc4C)c3)o2)cc1 | 12.2% (inactive) | 7.75
52 | Cc1cccc(OCC(O)CN2CCN(CCN3C(=O)c4cccc5cccc(c45)C3=O)CC2)c1C (stereo unspecified) | 64.5% (active) | 57.3
53 | CC(C)c1ccc(OCC(O)Cn2cnc3ccccc32)cc1 (stereo unspecified) | 95.7% (active) | 0.12
